Reference: the supplement of paper PMC6555819

Legend:
Experiment in all cases: PBM binding z-score (relative to random genomic background probes); higher = stronger binding; sequences stand for … in GC…GCGATTGACAGCGTAGAATGAAGG
[1] = system: RARb homodimer (NR concentration 270 nM)
Summary of the method: (§1)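 The probes on custom Agilent 4×180K protein-binding microarrays were double-stranded, with 34-nt variable regions bearing direct-repeat seeds, single-nucleotide variants, half-site ablations and random human genomic background sequences. Incubation lasted 1 h with ligand-free nuclear receptor dimers in PBS pH 7.4, 2% milk, 0.02% Triton X-100, 1 mM DTT, 0.2 mg/mL BSA and 0.4 mg/ml salmon testes DNA. Antibodies against each partner (one per run) detected bound dimers, and fluorescence scans were regression-normalized. Binding z-scores take the random background probes as reference.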

[2] = system: RARg:RXRa (NR concentration 270 nM, RXRa partner concentration 90 nM)
Summary of the method: as §1

[3] = system: RARg homodimer (NR concentration 270 nM)
Summary of the method: as §1

[4] = system: RXRa DBDmut IVT, anti-RXR (DBD mutation: RXRa K156A/R161A, NR concentration 90 nM)
Summary of the method: as §1

[5] = system: RXRa homodimer (NR concentration 180 nM)
Summary of the method: as §1

[6] = system: THRa:RXRa (NR concentration 90 nM, RXRa partner concentration 90 nM)
Summary of the method: as §1

[7] = system: THRa homodimer (NR concentration 90 nM)
Summary of the method: as §1

[8] = system: VDR homodimer (NR concentration 270 nM)
Summary of the method: as §1

Row | Sequence | PBM binding z-score [1] | PBM binding z-score [2] | PBM binding z-score [3] | PBM binding z-score [4] | PBM binding z-score [5] | PBM binding z-score [6] | PBM binding z-score [7] | PBM binding z-score [8]
1 | GATCGGAGGACAAGGTCAGAGCTTTGTCCGTAGA | 3.27 | 3.05 | 3.57 | 0.217 | 2.48 | 2.94 | 1.33 | 0.466
2 | TCGAGTAGGTTAGTCGGGGCATTCAGCCAACATA | 0.309 | -0.257 | -0.115 | 0.217 | -0.227 | 0.885 | -0.0985 | 0.0153
3 | CTGGAAAGGTCGGTTGAGGTGAGTATACGGATAA | 2.18 | 2.53 | 2.93 | 1.05 | 2.18 | 4.88 | 1.56 | 0.437
4 | GCTGCTAGGTCAGGTTGGTCAGGTAACGGGTACG | 2.89 | 2.59 | 3.55 | 0.37 | 1.06 | 2.32 | 2.02 | 0.789
5 | TGAATGAGGATAAAGATCAGGGAACGTGGCGTCG | -0.895 | 0.0209 | 0.399 | -0.871 | -0.0726 | 1.33 | 0.0902 | -0.316
6 | ACTATTAGTTGACTTATGGCAACCGATACGACGC | 0.102 | 0.814 | 0.872 | 0.726 | 0.823 | 0.347 | -0.0591 | 0.143
7 | CGAACTAGGTCAAAGACAGTGAATCTCCGCACGC | 2.53 | 3.63 | 3.88 | 1.57 | 2.67 | 2.39 | 0.814 | 0.508
8 | CGTCAAAGTTCAACTACGGTAACGTAAAGCACGC | 4.21 | 5.89 | 6.48 | 4.64 | 5.18 | 4.23 | -0.22 | 3.69
9 | CCTAGTGGGCCACGAAAGGTCATTGATTCAGTGA | 4.68 | 4.71 | 4.64 | 0.0516 | 5.09 | 3.82 | 0.453 | 1.99
10 | CTCGAAAGGTCGTGCTAAGGTGAGTATACCAAAC | 3.37 | 6.03 | 4.31 | 2.01 | 5.25 | 4.61 | 1.79 | 1.29
11 | CGTCCAAGGTCAAAGGCCAGTGAAGAGATGACGG | 4.03 | 6.17 | 6.72 | 3.33 | 6.48 | 3.82 | 1.82 | 3.32
12 | ATATGTAGGTTAGCTGGGGGCATTCAGACTAGGC | 2.15 | 2.32 | 2.43 | 1.71 | 1.67 | 4.62 | 1.84 | 2.94
13 | CCTTACGGGTTACGAGGTTATAGCACGACGAGCG | 1.24 | 2.31 | 1.43 | -0.0539 | 2.99 | 2.23 | 0.638 | 0.469
14 | CCGACTGGGGCAAGGTTACCAGAACGCACAGCCA | 1.39 | 1.01 | 1.27 | -0.418 | 1.07 | 1.06 | -0.142 | -0.475
15 | CGAACTAGGTCATCCAGGAGAGTGAATACATTGA | 2.87 | 3.87 | 4.68 | 2.19 | 2.84 | 2.93 | 0.976 | 0.755
16 | TTACCAAGGTGAAAGGTCGTTTATGCACGCCTTG | 2.24 | 3.89 | 1.62 | 1.14 | 5.38 | 3.17 | 0.854 | 2.03
17 | CGAACGAGGGTATGAGTTGATAGCAAATGCCGAT | -0.208 | 0.124 | 0.248 | 0.658 | 0.0632 | -0.183 | -0.485 | 0.345
18 | TCTATTAGTTGATTAGAGCAACCGAAACAGCGGA | -0.716 | 0.0982 | 0.245 | 0.765 | 0.293 | -0.353 | -0.739 | 0.18
19 | TCAGACAGGAGAAGGTAACTCAGGTACGCAGTCG | -0.2 | 0.286 | 0.356 | 1.23 | 0.47 | 0.913 | 0.177 | -0.0806
20 | CCTACTGGGCCACGAAAGGTCATTAATTCAGTGA | 4.39 | 4.33 | 3.75 | 0.737 | 4.52 | 3.67 | 1.04 | 2.25
21 | CCGACTAGGTTATGGGGCATTCAGGCAACGGTGA | 1.03 | 0.358 | 0.34 | -0.142 | 0.666 | 0.586 | 0.24 | 0.126
22 | TCTGCTATGTCAGTTGGTCAGCTAACGAGCTGCC | 0.0404 | -0.0925 | -0.134 | 0.0834 | -0.0847 | -0.538 | -1.16 | -0.982
23 | ATATGTAGGTTACATCCGGGTCATTGAGGCTATG | 3 | 3.72 | 2.07 | 1.25 | 3.12 | 3.92 | 2.69 | 2.7
24 | ACTTACGTGTCAACGAGGTTATAGCACGCGTATA | 1.17 | 1.44 | 1.18 | 0.532 | 1.38 | 1.99 | 0.476 | 0.875
25 | CGTCCAAGGTCAAGGTCAGTGAGAGAGACTCGAA | 5.4 | 6.7 | 7.4 | 3.75 | 6.25 | 4.31 | 3.35 | 3.5
26 | GCGACTGGGGCCAAGCAGGTTACCATAAGGTTGG | 1.2 | 0.615 | 0.586 | -0.252 | 0.329 | 1.3 | 0.0537 | 0.051
27 | CCTAATGGGCCATCAGGTCATTGATATCAACGTT | 2.76 | 2.27 | 2.23 | 0.496 | 1.39 | 3.38 | 2.92 | 1.57
28 | TCTGCTACGTCAACGATGGTCAGCTAATCTGCTA | -0.67 | -0.316 | -0.0659 | 0.0473 | -0.261 | -0.616 | -0.92 | -1.61
